Data: PubChem BioAssay (NCATS)
Values joined by “and” are separate entries in the source; they are usually repeats but may differ in a detail not shown here. Equal entries are not always repeated. Records with an inconclusive call do not appear. The source holds several records for some structures; these can differ, active in one and inactive in another. Active and inactive are the calls of the source. Calls follow the shape of the dose curve; as a rule, active = well fitted inhibition curve with a large enough effect; inconclusive = small, poorly fitted or top-dose-only effect; inactive = flat fitted curve, though single readings scatter.

Tests used:
[1] = system: CRL-7250; assay: Cytotoxic Profiling of Annotated Libraries Using Quantitative High-Throughput Screening (AID 1296008); conditions: Five cell lines viability, CellTiter-Glo ATP luminescence, 48-72 h; max response: hits give low values; as to max response: % is scaled to controls: 0 for no effect and ±100 for the full control effect
Outline: (§1)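 Compounds were pin-transferred onto cells and incubated 48 or 72 hr at 37 degree Celsius, 95% humidity. CellTiter-Glo was added, plates sat 10 min at room temperature, then ATP-coupled luminescence was imaged as the viability read-out.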

[2] = system: HEK293; assay: as above; conditions: Five cell lines viability, CellTiter-Glo ATP luminescence, 48-72 h; max response: hits give low values
Outline: as §1

[3] = system: PC15; assay: qHTS profiling for inhibitors of Plasmodium falciparum proliferation (AID 504749); conditions: P. falciparum in erythrocytes, SYBR Green DNA, 72 h; series mostly up to 28.7 µM
Outline: (§2)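 Quantitative HTS: compounds pinned into medium, infected erythrocytes added (0.3% parasitemia, 2.5% hematocrit), 72 h culture at 37 C under 5% CO2. Saponin/Triton lysis with SYBR Green I, overnight RT, then fluorescence read.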

[4] = system: PC26; assay: as above; conditions: P. falciparum in erythrocytes, SYBR Green DNA, 72 h; series mostly up to 28.7 µM
Outline: as §2

[5] = system: PC49; assay: as above; conditions: P. falciparum in erythrocytes, SYBR Green DNA, 72 h; series mostly up to 28.7 µM
Outline: as §2

[6] = system: SC27B; assay: as above; conditions: P. falciparum in erythrocytes, SYBR Green DNA, 72 h; series mostly up to 28.7 µM
Outline: as §2

[7] = system: TAB109; assay: as above; conditions: P. falciparum in erythrocytes, SYBR Green DNA, 72 h; series mostly up to 28.7 µM
Outline: as §2

[8] = system: TAB113; assay: as above; conditions: P. falciparum in erythrocytes, SYBR Green DNA, 72 h; series mostly up to 28.7 µM
Outline: as §2

[9] = system: TAB165; assay: as above; conditions: P. falciparum in erythrocytes, SYBR Green DNA, 72 h; series mostly up to 28.7 µM
Outline: as §2

[10] = system: W2; assay: as above; conditions: P. falciparum in erythrocytes, SYBR Green DNA, 72 h; series mostly up to 28.7 µM
Outline: as §2
Also: nearly all actives have a fitted effect of over 60% in size.
Potency is read from the fitted curve at half-maximal effect.

COc1cc2ncnc(Nc3cccc(Cl)c3)c2cc1OC
active: Potency [1] 0.187 µM

O=C(O)c1cccnc1
inactive: max response [1] 0.94% | max response [2] -12.4%
active: Potency [1] 16.6 µM | Potency [2] 2.64 µM

CCN(CC)CC#CCOC(=O)C(O)(c1ccccc1)C1CCCCC1 (stereo not given)
inactive: outcome [1]

O=C(O)CCn1c2c(c3ccccc31)C[C@H](NS(=O)(=O)c1ccc(F)cc1)CC2
inactive: max response [1] -4.51% | outcome [1] | max response [2] 3.39% and -17.8% | outcome [2]

CCOC(=O)[C@H](CCc1ccccc1)N[C@H]1CCc2ccccc2N(CC(=O)O)C1=O
inactive: max response [1] -7.52%

C[C@@H](CN1CC(=O)NC(=O)C1)N1CC(=O)NC(=O)C1
inactive: max response [1] 0.572%
active: Potency [1] 0.148 µM | Potency [2] 0.235 µM

Cc1ccc(S(=O)(=O)N[C@@H](Cc2ccccc2)C(=O)CCl)cc1
inactive: max response [1] -1.25%

O=C(N[C@H](CO)[C@H](O)c1ccc([N+](=O)[O-])cc1)C(Cl)Cl
inactive: max response [1] 2.58% | outcome [1]

CN(C)CCc1c[nH]c2ccc(C[C@H]3COC(=O)N3)cc12
inactive: max response [1] -10.2% | outcome [1] | max response [2] 4.33% and -3.7%
active: Potency [2] 4.18 µM

CC(C)(Sc1cc(C(C)(C)C)c(O)c(C(C)(C)C)c1)Sc1cc(C(C)(C)C)c(O)c(C(C)(C)C)c1
inactive: Potency [3] | Potency [4] | Potency [5] | Potency [6] | Potency [7] | Potency [8] | Potency [9] | max response [1] -4.36% | outcome [1] | max response [2] 2.23% | outcome [2]
active: Potency [10] 4.05 µM

O=NN(CCCl)C(=O)NC1CCCCC1
inactive: Potency [3] | Potency [4] | Potency [5] | Potency [6] | Potency [7] | Potency [8] | Potency [9] | Potency [10] | max response [1] 4.87% | outcome [1] | max response [2] 3.97% | outcome [2]

C[C@@H]1C[C@H]2[C@@H]3CCC4=CC(=O)C=C[C@]4(C)[C@@]3(Cl)[C@@H](O)C[C@]2(C)[C@@]1(OC(=O)c1ccco1)C(=O)CCl
inactive: max response [1] -41.7%

Clc1ccccc1CN1CCc2sccc2C1
inactive: max response [1] -20.6% | outcome [1]

C[C@@H]1CN(c2c(F)c(N)c3c(=O)c(C(=O)O)cn(C4CC4)c3c2F)C[C@H](C)N1
inactive: max response [1] -4.39% | outcome [1] | outcome [2]

Cc1cc(NS(=O)(=O)c2ccc(N)cc2)no1
inactive: max response [1] -8.57% | outcome [1]

CCOC(=O)[C@H](CCc1ccccc1)N[C@H]1CS[C@H](c2cccs2)CN(CC(=O)O)C1=O
inactive: Potency [3] | Potency [4] | Potency [5] | Potency [7] | Potency [8] | max response [1] -9.28% | outcome [1] | max response [2] 4.3% | outcome [2]

CC(C(=O)O)c1ccc2c(c1)CC(=O)c1ccccc1S2 (stereo not given)
inactive: max response [1] -3.49% and 3.11% | outcome [1] | max response [2] -0.0676% and -6.42% and 0.0288%

CNS(=O)(=O)CCc1ccc2[nH]cc(C3CCN(C)CC3)c2c1
inactive: max response [1] -7.4% and 0.211% | outcome [1] | max response [2] -3.79% and -10.1% | outcome [2]

NS(=O)(=O)c1cc2c(cc1Cl)NC(C(Cl)Cl)NS2(=O)=O (stereo not given)
inactive: max response [1] -3.96% | outcome [1] | max response [2] -0.123% | outcome [2]

CNS(=O)(=O)Cc1ccc2[nH]cc(CCN(C)C)c2c1
inactive: Potency [3] | Potency [4] | Potency [5] | Potency [6] | Potency [7] | Potency [8] | Potency [9] | max response [1] -6.22% | outcome [1] | max response [2] 2.84% | outcome [2]

CC(=O)[C@H]1CC[C@H]2[C@@H]3CC=C4C[C@@H](O)CC[C@]4(C)[C@H]3CC[C@]12C
inactive: max response [1] 3.91% | outcome [1] | max response [2] -4.16% and 0.472%

COc1cc2nc(N3CCCN(C)CC3)nc(NC3CCN(Cc4ccccc4)CC3)c2cc1OC
active: Potency [1] 9.35 µM

COC(=O)Nc1nc2ccc(S(=O)c3ccccc3)cc2[nH]1 (stereo not given)
inactive: max response [1] -3.6%
active: Potency [1] 7.5 µM | Potency [2] 841 nM and 16.6 µM

Cc1nnc(C(=O)NC(C)(C)c2nc(C(=O)NCc3ccc(F)cc3)c(O)c(=O)n2C)o1
inactive: max response [1] 1.7% and -8.84% | outcome [1] | max response [2] -1.41% and 1.54% and -3.51%

CCn1cc(C(=O)O)c(=O)c2cc(F)c(N3CCN(C)CC3)cc21
inactive: Potency [3] | Potency [4] | Potency [5] | max response [1] -3.59% | outcome [1] | max response [2] 0.679% | outcome [2]

O=S(=O)(O)CCS
inactive: Potency [3] | Potency [4] | Potency [5] | Potency [6] | Potency [7] | Potency [8] | Potency [9] | Potency [10] | max response [1] 3.2% | outcome [1] | max response [2] -11.9% | outcome [2]

NNC(=O)c1ccncc1
inactive: max response [1] 4.6% | outcome [1] | max response [2] 3.4% and -0.464%

COc1ccccc1OCC(O)COC(N)=O (stereo not given)
inactive: max response [1] -1.17% | outcome [1] | max response [2] 2.15% | outcome [2]

O=C(O)CSCC(=O)NC1CCSC1=O (stereo not given)
inactive: max response [1] -2.44% | outcome [1] | max response [2] -6.58% | outcome [2]

CC(C)OC(=O)OCOP(=O)(CO[C@H](C)Cn1cnc2c(N)ncnc21)OCOC(=O)OC(C)C
inactive: max response [1] -6.19% | outcome [1] | max response [2] -4.37% | outcome [2]

CCC(=O)O[C@]1(C(=O)CCl)[C@@H](C)C[C@H]2[C@@H]3CCC4=CC(=O)C=C[C@]4(C)[C@@]3(F)[C@@H](O)C[C@@]21C
inactive: max response [1] -12.4% | outcome [1]

Nc1nc(F)nc2c1ncn2[C@@H]1O[C@H](CO)[C@@H](O)[C@@H]1O
active: Potency [1] 0.332 µM | Potency [2] 0.662 µM
inactive: max response [1] -19.1% | max response [2] -7.93%

CS(=O)(=O)c1ccc([C@@H](O)[C@@H](CO)NC(=O)C(Cl)Cl)cc1
inactive: max response [1] -2.94% | outcome [1]

CC(=O)CC(c1ccccc1)c1c(O)c2ccccc2oc1=O (stereo not given)
inactive: max response [1] -2.79% | outcome [1] | outcome [2]

CCC(C)(C)c1ccc(CC(C)CN2C[C@@H](C)O[C@@H](C)C2)cc1 (stereo not given in full)
inactive: Potency [3] | Potency [4] | Potency [5] | Potency [6] | Potency [7] | Potency [8] | Potency [9] | max response [1] 0.576% | outcome [1]

CN1CCN(c2c(F)cc3c(=O)c(C(=O)O)cn4c3c2OCN4C)CC1
inactive: Potency [3] | Potency [4] | Potency [5] | Potency [6] | Potency [7] | Potency [8] | Potency [9] | max response [1] -0.174% | outcome [1]

Cn1c(=O)c2c(ncn2CC(O)CO)n(C)c1=O (stereo not given)
inactive: max response [1] 2.57% and -3.36% | max response [2] -3.34% and -13.7%

CCCN[C@H]1CCc2nc(N)sc2C1
inactive: Potency [3] | Potency [4] | Potency [5] | Potency [6] | Potency [7] | Potency [8] | Potency [9] | Potency [10] | max response [1] 0.673% | outcome [1] | outcome [2]

O=C(O)c1cc(=O)[nH]c(=O)[nH]1
inactive: Potency [3] | Potency [4] | Potency [5] | Potency [6] | Potency [7] | Potency [8] | Potency [9] | Potency [10] | max response [1] 0.562% | outcome [1]

COc1cc([C@@H]2c3cc4c(cc3[C@H](O)[C@H]3COC(=O)[C@H]23)OCO4)cc(OC)c1OC
active: Potency [3] 1.78 µM | Potency [4] 8.49 µM | Potency [5] 8.91 µM | Potency [6] 4.47 µM | Potency [7] 2.51 µM | Potency [8] 3.16 µM | Potency [9] 2.24 µM | Potency [10] 1.69 µM | Potency [1] 0.0299 µM
inactive: max response [1] -103%

S=P(N1CC1)(N1CC1)N1CC1
inactive: Potency [3] | Potency [4] | Potency [5] | Potency [6] | Potency [7] | Potency [8] | Potency [9] | Potency [10] | max response [1] -10.3% | outcome [1]
active: Potency [2] 22.8 µM

COC(c1ccccc1)(c1ccccc1)[C@H](Oc1nc(C)cc(C)n1)C(=O)O
inactive: outcome [1] | max response [2] -24.1% and 3.62%

O=c1cc(O)c(Cl)c[nH]1
inactive: Potency [3] | Potency [4] | Potency [5] | Potency [6] | Potency [7] | Potency [8] | Potency [9] | Potency [10] | max response [1] -3.23% | outcome [1] | max response [2] 3.54% and 0.705%

Cc1cccc(N(C)C(=S)Oc2ccc3ccccc3c2)c1
inactive: Potency [3] | Potency [4] | Potency [5] | Potency [6] | Potency [7] | Potency [8] | Potency [9] | Potency [10] | max response [1] -5.5% | outcome [1]

CC1=C(C(=O)O)N2C(=O)[C@@H](NC(=O)C(N)c3ccccc3)[C@H]2SC1 (stereo not given in full)
inactive: max response [1] -9.32% | max response [2] -2.36%

CNCC[C@H](Oc1cccc2ccccc12)c1cccs1
inactive: max response [1] -21.6% | outcome [1]
active: Potency [3] 5.01 µM | Potency [4] 8.49 µM | Potency [5] 4.47 µM | Potency [7] 7.08 µM | Potency [8] 8.91 µM | Potency [9] 12.6 µM | Potency [10] 1.9 µM | Potency [2] 21.1 µM

CC1=NN(c2ccccc2)C(=O)C1
inactive: Potency [3] | Potency [4] | Potency [5] | Potency [6] | Potency [7] | Potency [8] | Potency [9] | max response [1] -10.4% and -10.5% | outcome [1] | max response [2] -7.12% and -3.41% and -4.46%

CC(C)Cn1cnc2c(N)nc3ccccc3c21
inactive: Potency [3] | Potency [4] | Potency [5] | Potency [6] | Potency [7] | Potency [9] | Potency [10] | max response [1] -12.7% | outcome [1] | max response [2] -0.0078%

CCN(CC)CCn1c(=O)c(Cc2ccc(OC)cc2)nc2ccccc21
inactive: max response [1] -4.28% | max response [2] -12.9%

CCCCS(=N)(=O)CCC(N)C(=O)O (stereo not given)
inactive: max response [1] -8.66% | max response [2] -11.7%
